Screening data from PubChem.
Shown is part of a subset that was picked to be rich in hits.
Tgondii IFNg: T. gondii growth inhibition under IFN-gamma; 3.8% of 69,000 active; Toxoplasma gondii growth in IFN-gamma-treated host cells; active compounds read low; activity change, negative = inhibition, % (concentration not given with the values); in the data active means activity change below about -70%, passing the limit was not always enough;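 further: host cells are HeLa cells infected with Toxoplasma gondii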
Starred values were filed as active, the others as inactive.

Results for Cc1nsc(NC(=O)N(C)Cc2cnc(-c3ccccc3)s2)n1 ?
Tgondii IFNg: -28

How did O=C(Nc1ccc(CCO)cc1)C1CC2(CCNCC2)c2ccccc21 (stereo not drawn) do in these assays?
Tgondii IFNg: 3

Results for O=S1(=O)c2ccccc2O[C@H]2CCN(Cc3ccc(Cl)cc3)CC[C@H]2N1CC1CC1 ?
Tgondii IFNg: -89*

How did CCOC(=O)c1cn[nH]c1NC(=S)Nc1cccc(C(F)(F)F)c1 do in these assays?
Tgondii IFNg: -34

Results for O=C(COc1cccnc1)N1CCC(c2n[nH]c(=O)n2Cc2ccccc2)CC1 ?
Tgondii IFNg: 5

Results for Cc1noc(CN(C)Cc2cc3cc4c(cc3[nH]c2=O)CCC4)n1 ?
Tgondii IFNg: -5

Results for CC(C)Nc1nc2c(c(NC3CC3)n1)CCN(C(=O)C1CCOC1)CC2 (stereo not drawn) ?
Tgondii IFNg: 0

Results for Cc1ccc(SC(=O)c2csnn2)cc1 ?
Tgondii IFNg: -102*

What do the screens show for `C=CCn1c(=O)c(-c2nc(-c3ccc(OC(C)C)cc3)no2)c(O)c2ccccc21`?
Tgondii IFNg: 20

How did O=C(c1sc2cc(Cl)ccc2c1Cl)N1c2ccccc2Sc2ccccc21 do in these assays?
Tgondii IFNg: -80*

What do the screens show for `CCCNC(=O)N(C)C[C@@H]1Oc2cc(C#C[C@@H](C)O)ccc2S(=O)(=O)N([C@@H](C)CO)C[C@@H]1C`?
Tgondii IFNg: -55

What do the screens show for `CCC(=O)Nc1ccc(S(=O)(=O)N2CCC3(CC2)Nc2ccccc2-n2cccc23)cc1`?
Tgondii IFNg: 8

How did O=C(NCCc1csc(C2CCN(C(=O)Nc3ccccc3)CC2)n1)C1CCC1 do in these assays?
Tgondii IFNg: 16

How did COCCC1COC2(CCCN(C(=O)c3cnccn3)C2)C1 (stereo not drawn) do in these assays?
Tgondii IFNg: 5

How did N#CC(C#N)=C(N)/C(C#N)=C/c1cc(O)c(O)c(O)c1 do in these assays?
Tgondii IFNg: -7

What do the screens show for `Cc1cccc(NC(=O)C(=O)NCCc2csc(-c3ccc(F)cc3)n2)c1`?
Tgondii IFNg: -38

What do the screens show for `COc1ccc(CC(=O)N2CCC3(CC2)NC(=O)c2cc(C)ccc2N3C)cc1`?
Tgondii IFNg: -12

Results for COc1ccc(C)cc1NC(=O)Cn1ncc2c(N3CCCCCC3)ncnc21 ?
Tgondii IFNg: -91*

How did O=C(c1cc(F)ccc1F)C1CCCN(Cc2ccc(-n3cccn3)cc2)C1 (stereo not drawn) do in these assays?
Tgondii IFNg: -9

What do the screens show for `CN(C)CC(=O)N1Cc2nnn(C)c2C(COCc2ccccn2)C1` (stereo not drawn)?
Tgondii IFNg: 3

Results for Fc1cccc(CN(Cc2cncn2Cc2ccccc2)CC2CCCO2)c1 (stereo not drawn) ?
Tgondii IFNg: -93*

How did C[C@H](CO)N1C[C@H](C)[C@@H](CN(C)C(=O)Cc2cccnc2)Oc2cc(C#Cc3ccccc3F)ccc2S1(=O)=O do in these assays?
Tgondii IFNg: -108*

How did O=C(COc1ccc2c(c1)OCO2)N1CCN(C(=O)c2ccco2)CC1 do in these assays?
Tgondii IFNg: 16

How did CNC(=O)C(C)N(C)Cc1cc(F)ccc1-n1nc(C)cc1C (stereo not drawn) do in these assays?
Tgondii IFNg: -51

Results for Cc1cccc(CNC(=O)c2cn3c(n2)CCCC3)c1 ?
Tgondii IFNg: 70

How did c1cnc(N2CC[C@@H](OCC3CC3)[C@@H]2Cc2ccncc2)nc1 do in these assays?
Tgondii IFNg: 76

What do the screens show for `Cc1[nH]c(-c2ccc(F)cc2)nc1C(=O)O`?
Tgondii IFNg: -34

How did CCOc1ccccc1-c1nc(Cn2ccn3nc(-c4cccs4)cc3c2=O)c(C)o1 do in these assays?
Tgondii IFNg: -87*

How did Cc1nc(-n2cnnc2)ccc1-c1ccnc2c1ccn2C do in these assays?
Tgondii IFNg: -97*

Results for CCCn1cc(C(=O)NC(c2cc(C)ccn2)C2CC2)c(C)n1 (stereo not drawn) ?
Tgondii IFNg: 4

What do the screens show for `COc1ccc(S(=O)(=O)N(C)C[C@@H]2Oc3c(NC(=O)c4nc5ccccc5s4)cccc3C(=O)N([C@H](C)CO)C[C@H]2C)cc1`?
Tgondii IFNg: -4

Results for COc1ccc(-c2nc(Cn3nnc(-c4nc(-c5cccc(C)c5)no4)c3C)c(C)o2)cc1 ?
Tgondii IFNg: 5

How did COc1cc(NC(=O)Nc2ccc(Cl)cc2)c(-n2c(C)ccc2C)cc1OC do in these assays?
Tgondii IFNg: 166

How did CCN1CCn2c(-c3cccc(F)c3)cnc2C12CCN(C(=O)c1cscn1)CC2 do in these assays?
Tgondii IFNg: -1

What do the screens show for `CCc1ccc(Nc2nc(C(=O)NCc3ccccc3)nc3ccccc23)cc1`?
Tgondii IFNg: -28

Results for Cc1ccc(-c2nnc(-c3nc(NCc4ccc(F)cc4)c4ccccc4n3)o2)cc1 ?
Tgondii IFNg: 15

How did Cc1oc(-c2ccccc2)nc1Cn1nnc(-c2nc(-c3ccc(Cl)cc3)no2)c1C do in these assays?
Tgondii IFNg: 10

What do the screens show for `CCN1CCCc2cc(-c3cncn3C(C)CN3CCOCC3)ccc21` (stereo not drawn)?
Tgondii IFNg: -9

What do the screens show for `COc1ccc(Br)cc1-c1nc(CSc2nc3c(=O)[nH]c(C)nc3n2C)c(C)o1`?
Tgondii IFNg: 24

What do the screens show for `Cc1cc(C)cc(NC(=O)N2CCC3(CC2)Nc2cc(F)ccc2-n2cccc23)c1`?
Tgondii IFNg: 162

Results for Cn1cc(N2C(=O)CC3C2CCN3C(=O)Cc2ccccc2)cn1 (stereo not drawn) ?
Tgondii IFNg: 66

How did COc1cc(-c2ncn(/C=C\C(=O)OC(C)C)n2)cc(C(F)(F)F)c1 do in these assays?
Tgondii IFNg: -85*

Results for C[C@H](CO)N1C[C@H](C)[C@@H](CN(C)Cc2ccc(-c3ccccc3)cc2)Oc2c(NS(C)(=O)=O)cccc2C1=O ?
Tgondii IFNg: -52

Results for O=C1N(Cc2ccccc2)C(=O)C2(CCN(Cc3c[nH]c4ccccc34)CC2)N1CCc1ccccc1 ?
Tgondii IFNg: -77*

Results for O=C(CSc1cccc2cccnc12)OCC(=O)c1ccccc1 ?
Tgondii IFNg: -89*

How did O=C(NCc1nnc2n1CCCC2)c1cccc(C2CCNC2)c1 (stereo not drawn) do in these assays?
Tgondii IFNg: 5

Results for Nc1c(NCc2ccccc2)c(=O)c1=O ?
Tgondii IFNg: 28

How did Cc1ccc(NC(=O)N(Cc2ccco2)Cc2cc3cc4c(cc3[nH]c2=O)OCCO4)cc1 do in these assays?
Tgondii IFNg: -5

What do the screens show for `CCOc1ccc(CC(=O)N2CCC3(CC2)Nc2ccc(C)c(C)c2-n2cccc23)cc1OCC`?
Tgondii IFNg: 29

How did C=CCNc1ccccc1C(=O)N(CC)CC1CCOCC1 do in these assays?
Tgondii IFNg: 10

How did O=C(NCc1noc(-c2ccco2)n1)[C@H]1Cc2ccccc2CN1 do in these assays?
Tgondii IFNg: 5

How did CCn1nc(CNC(=O)c2cccc(C3CCNC3)c2)c2ccccc21 (stereo not drawn) do in these assays?
Tgondii IFNg: -86*

What do the screens show for `CN(C)C(=O)C1CCC2(CCN(S(=O)(=O)C3CC3)CC2)O1` (stereo not drawn)?
Tgondii IFNg: 4

Results for Cc1ccccc1CN1CCC2(CC1)COc1ccccc1S(=O)(=O)N(CC1CC1)C2 ?
Tgondii IFNg: 0

How did O=C1OCCN1/N=C/c1ccc([N+](=O)[O-])o1 do in these assays?
Tgondii IFNg: -19

Results for CO[C@H]1CN(C)C(=O)c2cc(NC(=O)c3ccc(Oc4ccccc4)cc3)ccc2OC[C@H](C)NC[C@@H]1C ?
Tgondii IFNg: -92*

Results for CC(=O)N1CC2(CCN(C(=O)[C@@H]3CCCN3)CC2)CC1C(=O)O (stereo partly drawn) ?
Tgondii IFNg: 1

What do the screens show for `CN(C)S(=O)(=O)c1ccc2c(c1)cc(C(=O)NCCCN1CCCC1)n2Cc1ccccc1`?
Tgondii IFNg: -96*
